# Experimental data taken from PubChem BioAssay (EPA / NIEHS).
# “And” between values parts separate entries of the source, which are not always exact repeats. Equal values may be shown once. Results filed as inconclusive are left out. Some compounds were tested as several samples or in several runs, with calls that do not always agree. The source made the active and inactive calls. Rule for the calls: active = hit-call score of the fitted dose curve at least 0.9, where 1 is the maximum; inconclusive = response in the unintended direction; inactive = score below 0.9.
# Target: Peroxisome proliferator-activated receptor gamma (Homo sapiens) (UniProt P37231)
# Sequence (P37231 whole entry, looked up): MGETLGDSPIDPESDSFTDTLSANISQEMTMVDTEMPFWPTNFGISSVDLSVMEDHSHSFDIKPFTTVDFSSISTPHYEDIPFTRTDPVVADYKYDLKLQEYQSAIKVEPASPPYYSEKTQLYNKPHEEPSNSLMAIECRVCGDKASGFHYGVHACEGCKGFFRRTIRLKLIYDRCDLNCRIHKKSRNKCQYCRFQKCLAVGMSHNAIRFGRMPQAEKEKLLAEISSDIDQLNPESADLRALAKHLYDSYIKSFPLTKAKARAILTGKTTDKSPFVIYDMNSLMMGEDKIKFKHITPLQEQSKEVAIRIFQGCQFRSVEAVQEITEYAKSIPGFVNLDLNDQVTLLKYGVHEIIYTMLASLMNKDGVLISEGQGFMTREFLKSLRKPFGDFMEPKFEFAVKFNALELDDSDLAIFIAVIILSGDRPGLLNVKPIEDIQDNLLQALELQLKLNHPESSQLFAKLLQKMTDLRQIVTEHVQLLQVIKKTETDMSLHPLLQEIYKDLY
# Assay: ATG_PPARg_TRANS: Attagene TRANS-FACTORIAL HepG2 Assay for human Peroxisome Proliferator-activated Receptor-gamma (PPARg) (AID 2283007)
# Protocol: ATG_TRANS is a cell-based, multiplexed-readout assay that uses HepG2, a human liver cell line, with measurements taken at 24 hours after chemical dosing in a 24-well plate.ATG_PPARg_TRANS is one of 30 assay component(s) measured or calculated from the ATG_TRANS assay. It is designed to make measurements of mRNA induction, a form of inducible reporter, as detected with fluorescence intensity signals by Reverse transcription polymerase chain reaction (RT-PCR) and Capillary electrophoresis technology.Data from the assay component ATG_PPARg_TRANS was analyzed into 1 assay endpoint. This assay endpoint, ATG_PPARg_TRANS, was analyzed in the positive analysis fitting direction relative to DMSO as the negative control and baseline of activity. Using a type of inducible reporter, measures of mRNA for gain-of-signal activity can be used to understand the reporter gene at the transcription factor-level as they relate to the gene PPARG. Furthermore, this assay endpoint can be referred to as a primary readout, because this assay has produced multiple assay endpoints where this one serves a reporter gene function. To generalize the intended target to other relatable targets, this assay endpoint is annotated to the nuclear receptor intended target family, where the subfamily is non-steroidal.
# Human liver HepG2 cells are transiently transfected with multiple reporter transcription units (MRTUs) in 6-well plates using FuGene 6 reagent (Roche; 3 ml FuGene/1 mg DNA). The MRTU constructs are regulated by a cis-regulating element (promoter). […] A major difference between the CIS and TRANS system is that in CIS activities of endogenous TFs are measured, whereas the TRANS assay evaluates changes in activities of exogenous, chimeric NR-Gal4 proteins. […] At the end of 24 hour incubation, total RNA was isolated using TriZol reagent (Invitrogen). The isolated RNA is then reverse-transcribed using oligo(dT) primer and Mo-MLV reverse transcriptase (Invitrogen) with DNAse I (Ambion) treatment for 30 min. The one-tenth of the produced cDNA was amplified by PCR using Taq DNA polymerase (Invitrogen) and two reporter sequence-specific primers. The PCR products were fluorescently labeled by primer extension with 6-arboxyfluorescein (6-FAM) 5'-labeled reporter sequence-specific primer (2 min at 95 C, 20 s at 68 C and 10 min at 72 C) and these products were digested with 5U of HpaI (New England Biolabs) for 2h at 37 C. The fragments were purified using Qiaquick PCR columns (Qiagen), analyzed on an ABI 3130xL genetic analyzer (Applied Biosystems) with peak positions identified by using a set of X-rhodamine (ROX)-labeled MapMarker1000 molecular weight standards (BioVentures). The raw capillary electrophoresis data was processed using Attagraph software (Attagene).
Structure (SMILES),outcome,AC50
O=C(Nc1ccc(Cl)cc1)Nc1ccc(Cl)c(Cl)c1,inactive,
CN1C(=O)CC[C@H]1c1cccnc1,inactive,
Clc1cc(Cl)c2c(c1)N=C1CCCCCN1C2,,16.1 µM (active)
CC(C)(O)c1ccc(CNC(=O)c2cccnc2Oc2ccc3nonc3c2)cc1,,27 µM (active)
CN(C)c1ccc(C(=C2C=CC(=[N+](C)C)C=C2)c2ccc(N(C)C)cc2)cc1,,16.8 µM (active)
O=c1[nH]sc2ccccc12,inactive,
CCOC(=O)O[C@H](C)OC(=O)c1ccc2c(c1)cc(C(=O)NC1CCN(C(C)C)CC1)n2Cc1cc(-c2ccc(Cl)s2)on1,inactive,
c1ccc(C[n+]2cccc3ccccc32)cc1,inactive,
OC12N=C(c3ccccc3)SC1Cc1cc(Cl)ccc12 (stereo not given),,0.03 µM (active)
O=C=NCCCCCCN=C=O,inactive,
CC1(C)NC(=O)N(c2ccc([N+](=O)[O-])c(C(F)(F)F)c2)C1=O,inactive,
NCc1cccc(C2CCN(C(=O)c3ccc(C#Cc4ccccc4F)o3)CC2)c1,,1.33 µM (active)
CCCCCCCCCCCO,,62.9 µM (active)
Cc1cn([C@H]2C[C@H](N=[N+]=[N-])[C@@H](CO)O2)c(=O)[nH]c1=O,inactive,
CCCCOC(=O)c1ccc(O)cc1,inactive,39.9 µM (active) and 54 µM (active) and 27.3 µM (active)
COc1ccc2cc(S(=O)(=O)N[C@H](CC(=O)N[C@H](Cc3ccc(CN4[C@H](C)CCC[C@@H]4C)cc3)C(=O)N(C)C(C)C)c3ccc4c(c3)OCO4)ccc2c1,inactive,
Cc1cc(F)ccc1-c1cc(N2CC[C@@H](O)[C@H]2CO)ncc1N(C)C(=O)C(C)(C)c1cc(C(F)(F)F)cc(C(F)(F)F)c1,inactive,
NC(=O)c1nc(-c2cccc(-c3cc(F)ccc3OCC(F)(F)C(F)(F)F)c2)n[nH]1,,13 µM (active)
Cc1oc2c(NC(=O)c3c(Cl)cccc3Cl)cccc2c1C(C)(C)O,,3.28 µM (active)

Structure (SMILES),outcome,AC50
CCCCCCCCCC(=O)O,,29.2 µM (active) and 12.3 µM (active)
CC(=O)N1CCN(c2ccc(OC[C@H]3CO[C@](Cn4ccnc4)(c4ccc(Cl)cc4Cl)O3)cc2)CC1,inactive,
Cc1occc1C(=O)Nc1ccc(C(=O)N2CCC(F)(F)/C(=C\C(=O)N3CCC(N4CCCCC4)CC3)c3ccccc32)cc1,,59.6 µM (active)
Oc1ccc2ccccc2c1,inactive,
CCCCCCCCOC(=O)c1cc(O)c(O)c(O)c1,,39.8 µM (active)
Cc1ncc(CO)c(CO)c1O,inactive,
CCCCCc1ccc(N)cc1,inactive,100 µM (active) and 34 µM (active)
CCCCCCCC[Si](OCC)(OCC)OCC,inactive,
O=C1c2ccccc2C(=O)N1CCc1noc(-c2ccc(CN3CCCCCC3)s2)n1,inactive,
O=C1O[C@H]([C@@H](O)CO)C(O)=C1O,inactive,
CCCCOC(=O)CC(CC(=O)OCCCC)(OC(C)=O)C(=O)OCCCC,,16.2 µM (active) and 8.69 µM (active)
c1ccc2n[nH]nc2c1,inactive,
Cc1ccc2oc(CN(Cc3ccccc3)C(=O)Nc3c(F)cc(F)cc3F)c(-c3ccc(Cl)cc3)c2c1,inactive,
COc1cc(C(=O)NC2CCN(C)CC2)ccc1Nc1ncc2c(n1)N(C1CCCC1)CC(F)(F)C(=O)N2C,inactive,
Cc1cc2c(cc1C(F)(F)F)N(C(=O)Nc1ccc(Oc3cccnc3C)nc1)CC2,inactive,
Oc1ccccc1,inactive,
O=C(O)c1ccccc1C(=O)OCc1ccccc1,inactive,
CCN(Cc1cccnc1)C(=O)c1cccc(Cl)c1[C@]1(C)C(=O)N(Cc2ccc(OC)cc2OC)c2ccc(Cl)cc21,inactive,
O=c1c(-c2ccc(O)cc2)coc2cc(O)cc(O)c12,,32.7 µM (active) [middle of 4 runs]
